Laboratory results taken from PubChem BioAssay (NCI).
Compounds without any hit were thinned out: in the full panel of roughly 83,000, 20% have a hit.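 Plates (96-well) were seeded with cells, treated with compound at one concentration, and incubated for 48 hours before percent growth was determined.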 A number with no mark means an inactive call. The source made the active and inactive calls. How the source made its calls: active means growth percent below 10; inactive means the rest.

system: A498 renal; test: NCI-60 one-dose screen, 48 h (100 = growth as untreated, 0 = no growth, -100 = all killed); details: 10 µM unless noted

| Structure (SMILES) | growth |
| --- | --- |
| CC[C@@H](C)[C@H](NC(=O)Cn1cc(CNC(=O)[C@@H](NC(=O)OCc2ccccc2)C(C)C)nn1)C(=O)O | 98.9% |
| CC[C@H](C)[C@@H](C(=O)OC)n1cc(CNC(=O)[C@@H](Cc2ccccc2)NC(=O)OCc2ccccc2)nn1 | 83.3% |
| O=c1c(-c2nc3ccccc3[nH]2)cc2ccccc2n1Cc1cn(Cc2ccccc2Cl)nn1 | 67% |
| COc1c(B(O)O)cccc1-c1nc2ccc3n[nH]c(F)c3c2c2c1CCCC2 | 65.7% |
| O=C(CSc1nc2ccccc2c(=O)n1-c1ccccc1)Nc1ccc(C(=O)/C=C/c2ccc(Cl)cc2)cc1 | 95.2% |
| O=c1cc(-c2ccccc2)oc2cc(OCc3cn(Cc4ccc(F)cc4)nn3)cc(OCc3cn(Cc4ccc(F)cc4)nn3)c12 | 30.8% |
| Nc1no[n+]([O-])c1-c1nnc2c(n1)-c1ccccc1C2=O | 91% |
| Cc1nc2ccccc2c(/C=C/c2ccccc2)c1C(=O)/C=C/c1ccc(Cl)cc1 | 36.7% |
| COc1ccc(/C=C/C(=O)c2c(C)nc3ccccc3c2/C=C/c2ccccc2)cc1O | 106% |
| COc1ccc(C2=Nn3c(NN)nnc3SC2)cc1 | 84.6% |
| COc1cc2nc(NC3CCC3)nc(NC3CCN(C(C)C)CC3)c2cc1OC | 75.9% |
| NC(=O)CSc1nc(-c2ccc(F)cc2)cc(-c2ccco2)n1 | 103% |
| O=c1c2cccc(F)c2sc2c(N3CCNCC3)nc3ccccc3c12 | 48.5% |

system: CCRF-CEM leukemia; test: as above; details: 10 µM unless noted

| Structure (SMILES) | growth |
| --- | --- |
| O=C1/C(=C\c2ccc[nH]2)c2ccccc2N1c1ccccc1 | 99.2% |
| CC[C@@H](C)[C@H](NC(=O)Cn1cc(CNC(=O)[C@@H](NC(=O)OCc2ccccc2)C(C)C)nn1)C(=O)O | 106% |
| CN1C(=O)N(C)C2C1NN=c1s/c(=C\c3ccc([N+](=O)[O-])cc3)c(=O)n12 (stereo unspecified) | 70.4% |
| CNCCNc1nc2ccccc2c2c(=O)c3cccc(C)c3sc12 | 21% |
| CCCCN1CCN(c2ccc3nc(-c4ccc5nc(-c6ccc(C(F)(F)F)cc6)[nH]c5c4)[nH]c3c2)CC1 | -32.6% (active) |
| CC[C@H](C)[C@@H](C(=O)OC)n1cc(CNC(=O)[C@@H](Cc2ccccc2)NC(=O)OCc2ccccc2)nn1 | 85.1% |
| COc1ccc(C2=C(c3cccc(OC)c3)C(=O)c3ccc(C)nc3C2=O)cc1 | 19.1% |
| CC(C)C[C@H](C(=O)N[C@@H](C)C(N)=O)N1CC=CCN(O)S1(=O)=O | 105% [5 µM] |
| CN1C(=O)N(C)C2Nn3c(s/c(=C\c4ccc(Cl)cc4Cl)c3=O)=NC21 (stereo unspecified) | 49% |
| COc1ccc(/C=c2\sc3n(c2=O)NC2C(N=3)N(C)C(=O)N2C)cc1 (stereo unspecified) | 95.7% |
| COC(=O)c1c2c(c(C)[n+]([O-])c1C)C(=O)C=C(NCc1ccccc1)C2=O | 6.23% (active) |
| CCN1C(=O)N(CC)C2C1NN=c1s/c(=C3\C(=O)N(CC(C)(C)C)c4ccccc43)c(=O)n12 (stereo unspecified) | 10.2% |
| CCCCCCCCCCCCCCn1cc(C2=C(c3coc4ccc(OC)cc34)C(=O)NC2=O)c2ccccc21 | 101% |
| O=c1c(-c2nc3ccccc3[nH]2)cc2ccccc2n1Cc1cn(Cc2ccccc2Cl)nn1 | 65.2% |
| COc1c(B(O)O)cccc1-c1nc2ccc3n[nH]c(F)c3c2c2c1CCCC2 | 38.8% |
| O=C(CSc1nc2ccccc2c(=O)n1-c1ccccc1)Nc1ccc(C(=O)/C=C/c2ccc(Cl)cc2)cc1 | 99.7% |
| Cc1cccc2c(=O)c3c(sc12)c(NCCN)nc1ccccc13 | -34.5% (active) |
| O=c1cc(-c2ccccc2)oc2cc(OCc3cn(Cc4ccc(F)cc4)nn3)cc(OCc3cn(Cc4ccc(F)cc4)nn3)c12 | 77.5% |
| COc1cc(/C=C2\Oc3cc(OCCCN4CCCC4)ccc3C2=O)cc(OC)c1 | -24.4% (active) |
| Nc1no[n+]([O-])c1-c1nnc2c(n1)-c1ccccc1C2=O | 35.5% |
| Cc1nc2ccccc2c(/C=C/c2ccccc2)c1C(=O)/C=C/c1ccc(Cl)cc1 | 3.51% (active) |
| O=C(CN1C=NC2C(N3CCOCC3)=NC=NC21)c1ccc(Br)cc1 (stereo unspecified) | 105% |
| COc1ccc(/C=C/C(=O)c2c(C)nc3ccccc3c2/C=C/c2ccccc2)cc1O | 32.2% |
